Experimental data as given in PubChem BioAssay (EPA / NIEHS).
Inconclusive results are not listed. Calls of active or inactive are those of the source. The calls were made as follows, unless noted: active = hit-call score of the fitted dose curve at least 0.9, where 1 is the maximum; inactive = score below 0.9.

Tests used:
[1] = target: Aryl hydrocarbon receptor (Homo sapiens) (UniProt P35869); test: ATG_Ahr_CIS: Attagene CIS-FACTORIAL HepG2 Assay for human Aryl Hydrocarbon Receptor (Ahr) (AID 2282930); settings: HepG2 AhR cis-factorial reporter transcription; actives raise or lower the signal
Outline: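 HepG2, transient MRTU (cis) transfection, 24 h exposure. RNA → cDNA → PCR → 6-FAM primer extension → HpaI 2 h 37 C → CE. Fit: bidirectional, DMSO baseline.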

[2] = ATG_AP_1_CIS: Attagene CIS-FACTORIAL HepG2 Assay for human Activator Protein 1 (AP-1) (AID 2282931); settings: HepG2 Attagene cis-factorial AP-1 reporter mRNA; actives raise or lower the signal
Outline: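 Multiplexed HepG2 reporter assay, 24 h dosing. mRNA induction detected by RT-PCR plus capillary electrophoresis. Activity fitted in both directions against DMSO.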

[3] = ATG_BRE_CIS: Attagene CIS-FACTORIAL HepG2 Assay for human Bone Morphogenetic Protein (BMP) Response Element (BRE) (AID 2282933); settings: HepG2 BMP response element reporter, Attagene transcription factor profiling; actives raise or lower the signal
Outline: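 Gain- or loss-of-signal was derived by bidirectional fitting against DMSO controls. The signal came from reporter mRNA, measured by RT-PCR and capillary electrophoresis, in HepG2 cells transiently carrying multiple reporter units and dosed for 24 h.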

[4] = target: Paired box protein Pax-6 (Homo sapiens) (UniProt P26367); test: ATG_Pax6_CIS: Attagene CIS-FACTORIAL HepG2 Assay for human Paired Box 6 (PAX6) (AID 2282956); settings: HepG2 CIS-FACTORIAL PAX6 reporter transcription, RNA readout; actives raise or lower the signal
Outline: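 Multiplexed cis-reporter HepG2 system; 24 h treatment; reporter mRNA read by RT-PCR/CE fluorescence; bidirectional fit vs DMSO.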

[5] = ATG_RORE_CIS: Attagene CIS-FACTORIAL HepG2 Assay for human RAR-related Orphan Receptor Element (RORE) (AID 2282959); settings: HepG2 Attagene cis-factorial RORE reporter, mRNA; actives raise or lower the signal
Outline: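 Endogenous factor activity at a cis response element is read as reporter transcript levels in HepG2 cells, 24 h post-dose. Transcripts are quantified by RT-PCR with capillary electrophoresis, and data fitted in both directions against DMSO.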

[6] = ATG_TAL_CIS: Attagene CIS-FACTORIAL HepG2 Assay for human TAL Basal Promoter (AID 2282966); settings: HepG2 Attagene cis-factorial TAL promoter reporter; actives raise or lower the signal;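 also: background control endpoint measuring basal TAL promoter reporter mRNA not a specific factor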
Outline: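 Fluorescence of labelled reporter cDNA fragments, resolved by capillary electrophoresis, gave the readout. Human HepG2 liver cells carried transiently transfected cis-element reporter units and were treated for 24 hours; activity was fitted bidirectionally against DMSO.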

[7] = ATG_TGFb_CIS: Attagene CIS-FACTORIAL HepG2 Assay for human Transforming Growth Factor (TGF) (AID 2282967); settings: HepG2 Attagene CIS TGFb reporter, mRNA transcription; actives raise or lower the signal
Outline: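 Transcript-level reporter readout: HepG2 transfectants, 24 h exposure, RNA to cDNA, reporter-specific PCR, fluorescent primer extension, capillary sizing against ROX standards. Gain- or loss-of-signal relative to DMSO.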

[8] = ATG_VDRE_CIS: Attagene CIS-FACTORIAL HepG2 Assay for human Vitamin D Receptor Element (VDRE) (AID 2282968); settings: HepG2 VDRE cis-reporter transcription, actives raise or lower the signal
Outline: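 In transiently transfected HepG2 liver cells, gain or loss of reporter mRNA after 24 h exposure is scored relative to DMSO, using fluorescence detection by capillary electrophoresis of RT-PCR products.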

[9] = target: X-box-binding protein 1 (Homo sapiens) (UniProt P17861); test: ATG_Xbp1_CIS: Attagene CIS-FACTORIAL HepG2 Assay for human X-box Binding Protein 1 (XBP1) (AID 2282972); settings: HepG2 XBP1 cis-element reporter, Attagene multiplex; actives raise or lower the signal
Outline: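 Fluorescence-labelled cDNA fragments from reporter transcripts, separated by capillary electrophoresis, give the signal. Source: HepG2 cells transfected with promoter-driven reporter units, harvested 24 h post-dose. DMSO served as reference for bidirectional curve fitting.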

[10] = ATG_M_32_TRANS: Attagene TRANS-FACTORIAL HepG2 Assay for M32 Transcription Factor (Internal Marker) (AID 2282984; active = hit-call score of the fitted dose curve at least 0.9, where 1 is the maximum;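 also: transcript level of a background control reporter unit measured by RT-PCR and capillary electrophoresis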); settings: HepG2 Attagene TRANS M32 internal marker reporter
Outline: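 Using transiently transfected HepG2 cells exposed to test chemicals for 24 h, reporter transcripts are converted to labelled cDNA fragments and quantified by capillary electrophoresis. DMSO defines the activity baseline.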

[11] = ATG_NFI_CIS: Attagene CIS-FACTORIAL HepG2 Assay for human Nuclear Factor I (NFI) (AID 2282989); settings: HepG2 cis-regulatory reporter, NFI response element transcription; actives raise or lower the signal
Outline: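 After transient transfection of HepG2 with cis-promoter reporter constructs and 24 h dosing, RNA is reverse-transcribed, amplified, 6-FAM end-labelled and HpaI-digested before capillary analysis. Bidirectional curve fitting against DMSO.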

[12] = target: Myc proto-oncogene protein (Homo sapiens) (UniProt P01106); test: ATG_Myc_CIS: Attagene CIS-FACTORIAL HepG2 Assay for human Myelocytomatosis (Myc) Proto-Oncogene Transcription Factor (AID 2282990); settings: HepG2, Attagene cis-reporter transcription factor activity; actives raise or lower the signal
Outline: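 Cells of the HepG2 human liver line bear multiple cis-driven reporter transcription units. Reporter mRNA after 24 h exposure is reverse-transcribed, amplified, labelled and resolved by capillary electrophoresis, with gain- or loss-of-signal fitting relative to DMSO.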

[13] = ATG_NF_kB_CIS: Attagene CIS-FACTORIAL HepG2 Assay for human Nuclear Factor Kappa B (NF-kB) (AID 2282991); settings: HepG2 Attagene cis-factorial NF-kB reporter mRNA; actives raise or lower the signal
Outline: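 Measures mRNA induction of an NF-kB-responsive cis-element reporter in HepG2 cells transfected with multiple reporter units, sampled 24 h post-dosing; quantified by fluorescence after RT-PCR and capillary electrophoresis, fitted for activation or inhibition against DMSO.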

[14] = ATG_NRF2_ARE_CIS: Attagene CIS-FACTORIAL HepG2 Assay for human Nuclear Factor Erythroid 2 Related Factor 2 (NFR2) response to Antioxidant Response Elements (ARE) (AID 2282992); settings: HepG2 Attagene ARE/NRF2 reporter, transcription factor activity; actives raise or lower the signal
Outline: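 Multiplexed reporter mRNA profiling in HepG2 after a 24 h chemical exposure. Curves fitted in both directions relative to DMSO negative control.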

[15] = ATG_Oct_MLP_CIS: Attagene CIS-FACTORIAL HepG2 Assay for human Octamer-Binding Transcription Factor (Oct) (AID 2282993); settings: HepG2 Attagene cis-factorial Oct reporter, mRNA; actives raise or lower the signal
Outline: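 Cells of the HepG2 line express promoter-controlled reporter sequences whose mRNA levels, after 24 h treatment, are measured by RT-PCR and capillary electrophoresis. Increases and decreases are scored relative to DMSO.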

[16] = target: Cellular tumor antigen p53 (Homo sapiens) (UniProt P04637); test: ATG_p53_CIS: Attagene CIS-FACTORIAL HepG2 Assay for human p53 Transcription Factor (AID 2282994); settings: HepG2 p53 cis-element reporter, Attagene mRNA; actives raise or lower the signal
Outline: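 Multiplexed reporter mRNA assay in human HepG2 liver cells; cis-regulated units report endogenous factor activity. Values come from bidirectional curve fitting against DMSO negative control after 24 h treatment.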

[17] = target: Peroxisome proliferator-activated receptor gamma (Homo sapiens) (UniProt P37231); test: ATG_PPARg_TRANS: Attagene TRANS-FACTORIAL HepG2 Assay for human Peroxisome Proliferator-activated Receptor-gamma (PPARg) (AID 2283007; active = hit-call score of the fitted dose curve at least 0.9, where 1 is the maximum)
Outline: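 Gain-of-signal endpoint relative to DMSO, derived from reporter mRNA levels quantified by RT-PCR and capillary electrophoresis. Cells were HepG2 transiently expressing a chimeric NR-Gal4 construct with GAL4-UAS reporters, exposed to chemicals for 24 h.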

[18] = target: Nuclear receptor subfamily 1 group I member 2 (Homo sapiens) (UniProt O75469); test: ATG_PXR_TRANS: Attagene TRANS-FACTORIAL HepG2 Assay for human Pregnane X Receptor (PXR) (AID 2283008; active = hit-call score of the fitted dose curve at least 0.9, where 1 is the maximum)
Outline: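 Measures mRNA induction of a GAL4-UAS-driven reporter in human HepG2 cells transiently expressing PXR fused to Gal4, following 24 h treatment. DMSO served as negative control and baseline.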

[19] = ATG_GLI_CIS: Attagene CIS-FACTORIAL HepG2 Assay for human Zinc Finger Protein GLI1 (AID 2282945); settings: HepG2, Attagene cis-factorial reporter mRNA, GLI element; actives raise or lower the signal
Outline: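 Bidirectional curve fits relative to DMSO, using reporter mRNA levels from RT-PCR plus capillary electrophoresis. Cells were HepG2 transiently carrying cis-regulated reporter constructs, harvested 24 h after dosing.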

[20] = ATG_XTT_Cytotoxicity: Cytotoxicity Assessment in the Attagene TRANS-FACTORIAL HepG2 Assay (AID 2283584; active = hit-call score of the fitted dose curve at least 0.9, where 1 is the maximum)
Outline: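 Cells: human HepG2, transiently transfected with MRTU reporter constructs. Exposure 24 h. Readout: XTT, cell number. Baseline/neg ctrl DMSO; loss-of-signal scored.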

Measured: AC50

Sequence of Aryl hydrocarbon receptor (Homo sapiens) (P35869 whole entry, looked up): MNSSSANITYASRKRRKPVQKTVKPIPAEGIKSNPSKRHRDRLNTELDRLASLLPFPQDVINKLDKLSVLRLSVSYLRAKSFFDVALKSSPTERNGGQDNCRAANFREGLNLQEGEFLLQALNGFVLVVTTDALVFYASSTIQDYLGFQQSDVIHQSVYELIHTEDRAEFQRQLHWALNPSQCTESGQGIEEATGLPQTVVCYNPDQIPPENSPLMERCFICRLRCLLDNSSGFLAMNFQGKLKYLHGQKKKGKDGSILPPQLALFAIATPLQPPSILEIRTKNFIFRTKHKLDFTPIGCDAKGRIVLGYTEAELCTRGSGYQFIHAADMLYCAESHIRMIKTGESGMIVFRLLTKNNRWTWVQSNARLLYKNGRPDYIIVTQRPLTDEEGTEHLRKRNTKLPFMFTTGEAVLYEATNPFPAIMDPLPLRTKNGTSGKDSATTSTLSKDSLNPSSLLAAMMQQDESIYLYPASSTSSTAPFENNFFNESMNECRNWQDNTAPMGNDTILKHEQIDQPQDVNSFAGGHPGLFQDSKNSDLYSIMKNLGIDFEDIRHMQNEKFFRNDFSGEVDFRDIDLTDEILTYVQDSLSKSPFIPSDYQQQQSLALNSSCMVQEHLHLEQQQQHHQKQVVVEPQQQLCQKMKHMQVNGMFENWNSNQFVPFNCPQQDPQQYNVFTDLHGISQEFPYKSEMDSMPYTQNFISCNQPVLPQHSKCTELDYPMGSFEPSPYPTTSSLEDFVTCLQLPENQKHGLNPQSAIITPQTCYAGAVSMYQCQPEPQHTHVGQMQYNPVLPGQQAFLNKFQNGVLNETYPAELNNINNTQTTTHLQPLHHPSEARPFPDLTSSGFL
Sequence of Myc proto-oncogene protein (Homo sapiens) (P01106 whole entry, looked up): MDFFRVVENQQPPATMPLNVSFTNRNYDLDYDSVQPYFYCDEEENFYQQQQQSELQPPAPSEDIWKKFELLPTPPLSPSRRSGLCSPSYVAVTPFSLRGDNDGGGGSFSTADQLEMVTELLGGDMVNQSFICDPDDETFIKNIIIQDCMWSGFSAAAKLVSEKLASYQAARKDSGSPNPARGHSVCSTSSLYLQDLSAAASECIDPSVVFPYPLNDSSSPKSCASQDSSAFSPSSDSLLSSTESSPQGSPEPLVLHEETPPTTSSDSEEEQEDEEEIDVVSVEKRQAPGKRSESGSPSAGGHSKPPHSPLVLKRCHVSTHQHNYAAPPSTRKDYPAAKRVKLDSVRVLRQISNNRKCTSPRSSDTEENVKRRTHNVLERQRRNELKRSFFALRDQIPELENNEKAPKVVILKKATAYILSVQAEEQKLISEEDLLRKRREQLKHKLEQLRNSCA
Sequence of Paired box protein Pax-6 (Homo sapiens) (P26367 whole entry, looked up): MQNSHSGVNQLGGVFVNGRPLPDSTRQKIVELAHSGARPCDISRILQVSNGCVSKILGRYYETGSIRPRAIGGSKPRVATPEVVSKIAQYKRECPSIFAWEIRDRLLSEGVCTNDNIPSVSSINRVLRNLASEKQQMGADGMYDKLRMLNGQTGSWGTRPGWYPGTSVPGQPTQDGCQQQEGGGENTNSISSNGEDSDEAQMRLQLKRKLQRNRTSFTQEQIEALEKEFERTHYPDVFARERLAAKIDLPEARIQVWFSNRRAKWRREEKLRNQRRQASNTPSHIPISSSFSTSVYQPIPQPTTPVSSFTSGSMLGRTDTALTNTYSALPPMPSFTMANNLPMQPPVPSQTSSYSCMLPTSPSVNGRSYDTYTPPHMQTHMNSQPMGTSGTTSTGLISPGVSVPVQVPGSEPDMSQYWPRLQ
Sequence of Peroxisome proliferator-activated receptor gamma (Homo sapiens) (P37231 whole entry, looked up, the tested form may be a part): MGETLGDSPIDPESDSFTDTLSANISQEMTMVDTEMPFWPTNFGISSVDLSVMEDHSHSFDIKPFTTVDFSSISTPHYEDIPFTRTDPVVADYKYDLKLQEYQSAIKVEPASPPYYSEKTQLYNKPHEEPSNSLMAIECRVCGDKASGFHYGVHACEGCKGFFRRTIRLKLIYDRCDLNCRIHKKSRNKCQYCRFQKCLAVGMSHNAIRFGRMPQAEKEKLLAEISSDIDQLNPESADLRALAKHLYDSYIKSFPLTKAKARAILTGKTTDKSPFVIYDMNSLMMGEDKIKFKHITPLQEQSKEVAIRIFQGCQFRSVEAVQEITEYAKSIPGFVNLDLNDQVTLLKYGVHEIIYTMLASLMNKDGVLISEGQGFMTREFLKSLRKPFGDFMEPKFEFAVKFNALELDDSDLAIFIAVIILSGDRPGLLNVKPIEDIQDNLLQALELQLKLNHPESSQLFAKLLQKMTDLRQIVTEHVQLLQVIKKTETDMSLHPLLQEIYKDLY
Sequence of X-box-binding protein 1 (Homo sapiens) (P17861 whole entry, looked up, the tested form may be a part): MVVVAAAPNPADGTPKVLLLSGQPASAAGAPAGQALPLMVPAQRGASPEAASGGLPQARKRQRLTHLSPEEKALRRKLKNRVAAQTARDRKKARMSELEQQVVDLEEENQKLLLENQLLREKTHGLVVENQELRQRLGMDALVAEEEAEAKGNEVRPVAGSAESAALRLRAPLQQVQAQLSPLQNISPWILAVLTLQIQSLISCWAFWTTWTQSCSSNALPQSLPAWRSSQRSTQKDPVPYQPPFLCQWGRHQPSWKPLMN
Sequence of Cellular tumor antigen p53 (Homo sapiens) (P04637 whole entry, looked up): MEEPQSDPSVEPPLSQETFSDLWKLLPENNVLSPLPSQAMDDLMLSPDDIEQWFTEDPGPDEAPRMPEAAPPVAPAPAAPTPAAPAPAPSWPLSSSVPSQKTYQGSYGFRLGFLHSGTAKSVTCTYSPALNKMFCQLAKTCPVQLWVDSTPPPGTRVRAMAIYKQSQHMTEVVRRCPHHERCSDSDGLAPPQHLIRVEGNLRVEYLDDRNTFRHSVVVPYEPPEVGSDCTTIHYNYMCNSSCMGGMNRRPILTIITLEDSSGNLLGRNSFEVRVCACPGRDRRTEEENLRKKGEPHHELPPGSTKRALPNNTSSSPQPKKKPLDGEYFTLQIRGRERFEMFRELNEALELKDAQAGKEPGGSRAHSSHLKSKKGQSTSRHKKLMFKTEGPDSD
Sequence of Nuclear receptor subfamily 1 group I member 2 (Homo sapiens) (O75469 whole entry, looked up, the tested form may be a part): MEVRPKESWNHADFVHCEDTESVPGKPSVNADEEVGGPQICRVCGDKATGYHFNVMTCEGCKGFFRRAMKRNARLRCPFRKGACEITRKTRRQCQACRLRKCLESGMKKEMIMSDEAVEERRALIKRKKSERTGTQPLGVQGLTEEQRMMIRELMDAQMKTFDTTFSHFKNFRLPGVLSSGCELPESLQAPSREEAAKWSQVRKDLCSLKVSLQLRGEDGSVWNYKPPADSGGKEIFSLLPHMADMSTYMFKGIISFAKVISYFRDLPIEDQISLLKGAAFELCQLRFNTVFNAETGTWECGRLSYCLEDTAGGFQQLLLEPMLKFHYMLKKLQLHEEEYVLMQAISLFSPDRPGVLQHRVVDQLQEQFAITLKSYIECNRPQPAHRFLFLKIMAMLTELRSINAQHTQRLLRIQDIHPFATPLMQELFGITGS

SCc1ccco1
active: [2] 52 µM | [14] 71.2 µM | [17] 27.9 µM
not listed: [19] | [20]
inactive: all other assays above

CN(C)N
not listed: [7] | [13] | [17] | [18]
inactive: all other assays above

Oc1ccc(Cl)cc1
not listed: [17] | [18]
inactive: all other assays above

CCOC(=O)NC(=S)Nc1ccccc1NC(=S)NC(=O)OCC
active: [14] 5.19 µM | [18] 0.77 µM
not listed: [19]
inactive: all other assays above

Nc1c(Cl)c(Cl)c(Cl)c(Cl)c1Cl
active: [1] 31.4 µM | [14] 38.1 µM | [18] 13.3 µM
not listed: [13] | [16] | [20]
inactive: all other assays above

CCOP(O)OCC
not listed: [4] | [16] | [18]
inactive: all other assays above

CCc1cccc(C)c1N(C(=O)CCl)[C@@H](C)COC
active: [8] 2.13 µM | [14] 7.39 µM | [17] 27 µM | [18] 0.18 µM
not listed: [5] | [19]
inactive: all other assays above

N#Cc1cc(I)c(O)c(I)c1
active: [2] 100 µM | [8] 30.8 µM | [9] 33.6 µM | [14] 28.3 µM | [15] 39.3 µM | [17] 10.7 µM
not listed: [4] | [7] | [19]
inactive: all other assays above

CN(N=O)c1ccccc1
not listed: [16] | [20]
inactive: all other assays above

ClCCCCCCCl
not listed: [16] | [17] | [18]
inactive: all other assays above

CCCC=NO
not listed: [4] | [7] | [13] | [19]
inactive: all other assays above

O=c1[nH]c(Cl)c(Cl)cc1Cl
active: [1] 13.8 µM | [14] 76.3 µM | [17] 14.2 µM
not listed: [13] | [19]
inactive: all other assays above

[CH3][Sn]([Cl])([Cl])[Cl]
active: [14] 57.6 µM
not listed: [10] | [13] | [20]
inactive: all other assays above

CCOP(=O)(OCC)Oc1ccc([N+](=O)[O-])cc1
not listed: [4] | [7]
inactive: all other assays above

Clc1ccc(-c2ccccc2)cc1
active: [2] 170 µM | [11] 152 µM | [14] 149 µM
not listed: [20]
inactive: all other assays above
